This note sets out measurements from PubChem BioAssay (NCATS).

Records with an inconclusive call do not appear. Calls of active or inactive are those of the source. Unless noted, calls follow the shape of the dose curve; as a rule, active = well fitted curve in the direction sought with a large enough effect; inconclusive = small, poorly fitted or top-dose-only effect, or another doubt; inactive = no such curve, though single readings can be large; an effect the other way counts as inactive or inconclusive.

Assay [1] deals with Zika virus NS2B-NS3 protease. Description: Primary screen GU AMC qHTS for Zika virus inhibitors (AID 1347154).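 Also: 0% = no-inhibitor control and -100% = no-enzyme control; nearly all actives have a fitted effect of over 70% in size.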 In short, it runs like this:
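Unlinked Zika NS2B hydrophilic domain/NS3 protease domain noncovalent complex (25 nM final) in 10 mM Tris-HCl pH 8.0, 0.01% Tween 20, with AMC peptide substrate. Fluorescence (ex 340, em 450 nm) change over 15 min, room temperature; percent inhibition fitted to 4-parameter Hill equation.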
(In general: qHTS replaces the single test concentration by a dilution series.)

The nature of assay [2]: Counterscreen qHTS for small molecule stabilizers of the endoplasmic reticulum resident proteome: GLuc-NoTag assay (AID 1508627). Also: potency is read from the fitted curve at half-maximal effect.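 As to activity change, negative = inhibition: SH-SY5Y cells given compound then 100 nM thapsigargin to empty ER calcium; 0% = thapsigargin alone and -100% = DMSO vehicle control.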 Summed up:
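SH-SY5Y cells stably expressing constitutively secreted GLuc (no SERCaMP tag) were pre-incubated 5 h, treated with compound for 19 h, then 100 nM thapsigargin for 4 h at 37C; medium GLuc read by coelenterazine luminescence.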
For orientation: A counterscreen serves to expose hits that act by an unwanted route or on another target.

A short description of assay [3]: Cell Viability qHTS for small molecule stabilizers of the endoplasmic reticulum resident proteome (AID 1508629).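 Also: compound exposure about 46 h in total before the viability read.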 Also: potency is read from the fitted curve at half-maximal effect.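 As to max response: human SH-SY5Y neuroblastoma cells carrying the GLuc-SERCaMP reporter; % is scaled to controls: 0 for no effect and ±100 for the full control effect.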 Particulars: cell viability counter-screen, 100 nM thapsigargin for final 4 h.
The target in assay [4] is Glucocorticoid receptor (Homo sapiens) (UniProt P04150). Description: GR-GFP Redistribution (AID 450;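 active = compounds whose dose series gives a full or clear partial fitted curve of increased nuclear translocation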; also: potency is read from the fitted curve at half-maximal effect). Particulars: U2OS GR-GFP nuclear translocation, laser cytometry, 2 h.
Glucocorticoid receptor (Homo sapiens), sequence (P04150 whole entry, looked up, the tested form may be a part): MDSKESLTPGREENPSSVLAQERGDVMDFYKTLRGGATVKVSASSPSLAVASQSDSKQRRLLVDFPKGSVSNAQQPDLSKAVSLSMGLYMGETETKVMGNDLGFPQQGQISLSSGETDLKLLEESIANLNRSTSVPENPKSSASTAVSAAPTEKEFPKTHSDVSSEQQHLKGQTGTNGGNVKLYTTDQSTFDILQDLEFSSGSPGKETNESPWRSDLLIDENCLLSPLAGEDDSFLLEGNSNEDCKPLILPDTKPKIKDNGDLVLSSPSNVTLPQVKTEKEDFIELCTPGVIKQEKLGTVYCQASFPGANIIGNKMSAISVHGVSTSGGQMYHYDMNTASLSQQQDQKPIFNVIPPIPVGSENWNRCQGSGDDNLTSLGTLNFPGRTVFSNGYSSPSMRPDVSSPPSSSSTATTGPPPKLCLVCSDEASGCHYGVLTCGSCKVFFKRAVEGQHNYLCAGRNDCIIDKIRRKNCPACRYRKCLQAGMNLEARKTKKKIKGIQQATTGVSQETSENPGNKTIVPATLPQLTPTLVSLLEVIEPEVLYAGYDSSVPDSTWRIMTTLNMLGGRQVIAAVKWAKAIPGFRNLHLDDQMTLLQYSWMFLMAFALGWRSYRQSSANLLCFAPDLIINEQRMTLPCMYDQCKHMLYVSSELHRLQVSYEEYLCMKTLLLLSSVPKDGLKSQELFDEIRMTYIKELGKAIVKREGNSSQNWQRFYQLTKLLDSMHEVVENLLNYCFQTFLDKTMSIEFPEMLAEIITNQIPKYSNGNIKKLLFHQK
For assay [5] the target is unchanged. In words: GR-EFC Redistribution (AID 451; calls by dose curve; also: potency is read from the fitted curve at half-maximal effect). Particulars: CHO-K1 GR-EFC translocation, beta-gal luminescence, 2 h. In short, it runs like this: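 CHO-K1 cells stably expressing nuclear-localized β-gal enzyme acceptor and GR fused C-terminally to the enzyme donor fragment; ligand-driven nuclear translocation restores β-gal by complementation. Compounds titrated up to 46 uM final, 2 h at 37 °C; luminescence read.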

The target in assay [6] is Mitogen-activated protein kinase 10 (Mus musculus) (UniProt Q61831). Description: JNK3 AlphaScreen Assay (AID 530; active = well fitted curve in either direction with a large enough effect, not every such curve was filed as active;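 also: kinase came from lysate of stimulated human HepG2 cells; signal reports phosphorylation of biotinylated GST-cJun 1-79 at Ser73 with 10 µM ATP; % is scaled to controls: 0 for no effect and ±100 for the full control effect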). In short, it runs like this: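 JNK3 came from HepG2 lysates pre-activated with IL-1beta and TNF-alpha and phosphorylated biotinylated GST-cJun (1-79) at 10 uM ATP, pH 7.6, room temperature. Compounds were titrated. AlphaScreen signal used anti-phospho-cJun (Ser73) antibody.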
Background: In Alpha technology, singlet oxygen from a donor bead excites a nearby acceptor bead.

Assay [7] concerns the target Cytochrome P450 2D6 (Homo sapiens) (UniProt P10635). In words: qHTS Assay for Inhibitors and Substrates of Cytochrome P450 2D6 (AID 891). Also: potency is read from the fitted curve at half-maximal effect; nearly all actives have a fitted effect of over 60% in size. Summed up: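 Human CYP2D6 (5 nM) with 30 uM Luciferin-ME EGE (at Km) in 100 mM KPO4, compound preincubated 10 min, then NADPH regeneration system for 60 min at room temperature. Luciferin read by luminescence; normalized to 1.43 uM quinidine.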

A short description of assay [8]: qHTS Assay for Lipid Storage Modulators (AID 1519; calls by dose curve; as to activity change, negative = inhibition: % is scaled to controls: 0 for no effect and ±100 for the full control effect). The note with it: Drosophila S3 cells, BODIPY lipid droplet/cell ratio, laser cytometry, cells loaded with oleic acid. In short, it runs like this:
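Cells seeded at 5,000 per well were treated with compounds over a concentration series and loaded with oleic acid (400 uM, as added). Lipid droplet fluorescence (488 nm excitation, 500-530 nm channel) was read by laser-scanning cytometry and normalized to 20 uM Triacsin C.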

Assay [9] has as its target Ubiquitin carboxyl-terminal hydrolase 1 (Homo sapiens) (UniProt O94782). Description: Inhibitors of USP1/UAF1: Pilot qHTS (AID 504865).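 Also: rhodamine fluorescence freed from ubiquitin-rhodamine substrate followed over time; top concentration of the series differs between compounds; % is scaled to controls: 0 for no effect and ±100 for the full control effect; nearly all actives have a fitted effect of over 35% in size.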 In short, it runs like this: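 Enzyme-free wells gave the negative control, while test wells held 1nM USP1/UAF1 preincubated with compound for 15 min at room temperature. Ub-Rho at 150nM final started the reaction, and fluorescence at 480/540 nm was recorded kinetically.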

Assay [10] addresses DNA dC->dU-editing enzyme APOBEC-3G (Homo sapiens) (UniProt Q9HC16). Description: qHTS for inhibitors of Vif-A3G interactions: Validation (AID 588379). Also: 0% is about no effect. Summed up: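 HeLa cells stably expressing Vif and A3G-eYFP, 700 cells/well, incubated overnight at 37 deg C, then exposed to compound overnight at 37 deg C. Inhibition of Vif-mediated degradation read as increased yellow fluorescence (Ex 488/Em 500-530) by laser-scanning cytometry.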

Cytochrome P450 2D6 (Homo sapiens), sequence (P10635 whole entry, looked up): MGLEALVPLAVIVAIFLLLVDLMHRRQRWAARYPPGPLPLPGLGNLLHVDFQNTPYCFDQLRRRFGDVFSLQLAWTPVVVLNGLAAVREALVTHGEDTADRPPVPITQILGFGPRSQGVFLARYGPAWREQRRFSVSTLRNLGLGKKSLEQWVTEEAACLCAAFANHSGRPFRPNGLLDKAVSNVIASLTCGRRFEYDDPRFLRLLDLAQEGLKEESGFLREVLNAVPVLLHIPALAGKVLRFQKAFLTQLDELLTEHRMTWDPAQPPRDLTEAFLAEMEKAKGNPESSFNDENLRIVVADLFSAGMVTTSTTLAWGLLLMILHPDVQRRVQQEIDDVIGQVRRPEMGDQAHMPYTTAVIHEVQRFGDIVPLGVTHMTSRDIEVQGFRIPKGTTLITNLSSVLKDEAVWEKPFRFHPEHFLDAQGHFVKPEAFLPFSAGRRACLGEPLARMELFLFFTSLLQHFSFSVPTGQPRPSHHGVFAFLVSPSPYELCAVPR
Ubiquitin carboxyl-terminal hydrolase 1 (Homo sapiens), sequence (O94782 whole entry, looked up): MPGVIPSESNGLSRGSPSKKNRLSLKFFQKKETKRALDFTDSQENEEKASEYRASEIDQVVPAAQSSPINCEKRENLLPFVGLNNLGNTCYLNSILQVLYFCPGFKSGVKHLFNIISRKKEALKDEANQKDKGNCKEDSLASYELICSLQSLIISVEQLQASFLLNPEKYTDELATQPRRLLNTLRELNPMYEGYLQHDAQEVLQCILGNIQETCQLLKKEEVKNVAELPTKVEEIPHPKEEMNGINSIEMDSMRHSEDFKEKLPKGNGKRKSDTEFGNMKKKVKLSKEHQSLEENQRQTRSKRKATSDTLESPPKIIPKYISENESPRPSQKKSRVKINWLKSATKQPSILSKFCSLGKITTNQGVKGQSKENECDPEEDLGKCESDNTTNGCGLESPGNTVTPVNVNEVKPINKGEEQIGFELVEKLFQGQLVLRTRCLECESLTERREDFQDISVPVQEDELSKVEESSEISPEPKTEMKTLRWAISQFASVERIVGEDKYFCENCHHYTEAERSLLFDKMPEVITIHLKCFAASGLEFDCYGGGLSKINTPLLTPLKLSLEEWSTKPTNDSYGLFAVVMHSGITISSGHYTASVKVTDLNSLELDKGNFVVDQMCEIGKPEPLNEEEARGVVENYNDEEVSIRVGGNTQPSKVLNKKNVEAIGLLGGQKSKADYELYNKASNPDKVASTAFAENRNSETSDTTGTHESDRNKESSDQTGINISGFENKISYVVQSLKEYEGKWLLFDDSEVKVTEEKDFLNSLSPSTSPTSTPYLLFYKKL
DNA dC->dU-editing enzyme APOBEC-3G (Homo sapiens), sequence (Q9HC16 whole entry, looked up): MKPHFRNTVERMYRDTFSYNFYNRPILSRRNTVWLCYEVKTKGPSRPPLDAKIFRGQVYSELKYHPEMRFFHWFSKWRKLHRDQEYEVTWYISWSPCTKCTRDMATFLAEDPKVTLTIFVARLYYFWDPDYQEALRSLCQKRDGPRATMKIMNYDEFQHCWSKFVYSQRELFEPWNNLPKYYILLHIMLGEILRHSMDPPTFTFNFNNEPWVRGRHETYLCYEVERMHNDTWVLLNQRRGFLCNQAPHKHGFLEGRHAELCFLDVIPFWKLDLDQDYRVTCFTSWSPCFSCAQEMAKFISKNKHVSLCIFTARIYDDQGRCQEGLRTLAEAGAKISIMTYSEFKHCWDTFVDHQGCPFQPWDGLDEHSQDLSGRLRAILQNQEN

As for `CC(C(=O)OC1CC2CCC(C1)N2C)c1ccc(Br)cc1` (stereo unspecified), the Potency entry in [1] was “inactive”.

Consider `OC12C3C4CC5C6C4C1C6C(C53)N2CCc1cccc(F)c1` (stereo unspecified), for which the Potency entry in assay [1] and in assay [2] was “inactive” in each case.

On to `Fc1ccc(C(OCCN2CCN(C/C=C/c3ccccc3)CC2)c2ccc(F)cc2)cc1`, for which, in [1], the Potency result is “inactive”. The Potency in assay [2] is 44.7 µM (active); in assay [3] it was 20 µM (active).

In the case of `CC(C)=CCCN1CCC(NC(=O)C(O)(c2ccccc2)C2CCCC2)CC1` (stereo unspecified), the Potency result in assay [1] and in [2] was “inactive” each time. Moreover, the max response in assay [3] is 3.9% (inactive).

In the case of `C[C@@H](C(=O)OC1C[C@H]2CC[C@@H](C1)N2C)c1ccc(Br)cc1` (stereo partly specified), the Potency in assay [4] is > 46 µM (inactive); in assay [5], > 46 µM (inactive); in assay [7] it was 3.98 µM (active). Further, the call in assay [6] was inactive. Moreover, the activity change, negative = inhibition in [8] (at 57.5 µM (top of the series)) was 2.43% (inactive). Further, the figures for the max response in [8] (measured here: cell count channel max response), in assay [8] (measured here: lipid channel max response) and in assay [3] were 12.6%, 16.9% and -11% (inactive), respectively. Further, the Potency entry in assay [9], in assay [10], in [1] and in assay [2] was “inactive” each time.
